# Data reported in PubChem BioAssay.
# Activity calls are given as the source filed them.
# Assays:
# [1] = system: Plasmodium falciparum Sir2 (PF13_0152, Sir2A); experiment: Plasmodium falciparum Sir2A binding compounds – biochemical, small-molecule microarray, 635 nm fluorescence, primary screen (AID 1098); settings: fluorescence 635 nm, higher = more signal;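 note: score merges spot fluorescence intensity with its signal-to-noise ratio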
# [2] = probe aDKK1 binding to arrayed compounds – biochemical, biotinylated probe, 635/667 nm fluorescence, primary screen (AID 1099); settings: small-molecule microarray, higher = more signal;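 note: score merges 667nm spot fluorescence with signal to noise across triplicate slides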
# [3] = probe aCHRDL2 binding to arrayed compounds – biochemical, biotinylated probe, 635/667 nm fluorescence, primary screen (AID 1100); settings: small-molecule microarray, higher = more signal
# [4] = change in splice reporter luminescence, either direction, cell-based, HEK293, spliceosome inhibition project, primary screen (AID 1101); settings: HEK293 splicing luciferase reporter, 24 h, higher = more signal, called active from +8 up or from −8 down;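 note: HEK293 cells carrying a splicing-competent luciferase reporter gene; test concentration not given here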
# [5] = molecular target: Fibroblast growth factor 10 (Homo sapiens) (UniProt O15520); experiment: compounds binding fibroblast growth factor 10 – biochemical, small-molecule microarray, 635 nm fluorescence, primary screen (AID 1102); settings: FGF10 binding, fluorescence 635 nm, higher = more signal
# Fibroblast growth factor 10 (Homo sapiens), sequence (O15520 whole entry, looked up): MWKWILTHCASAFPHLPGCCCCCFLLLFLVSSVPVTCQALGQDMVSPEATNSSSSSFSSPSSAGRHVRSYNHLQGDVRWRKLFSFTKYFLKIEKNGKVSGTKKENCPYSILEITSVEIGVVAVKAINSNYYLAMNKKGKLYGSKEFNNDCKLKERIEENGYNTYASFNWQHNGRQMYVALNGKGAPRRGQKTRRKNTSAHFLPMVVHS
# [6] = system: glycogen synthase kinase-3 (GSK3A per assay name; protocol says GSK3B); experiment: compounds binding glycogen synthase kinase-3 – biochemical, small-molecule microarray, 635 nm fluorescence, GSK3A, primary screen (AID 1103); settings: fluorescence 635 nm, higher = more signal; note: the record names both GSK3A and GSK3B
# [7] = molecular target: Epidermal growth factor receptor (Homo sapiens) (UniProt P00533); experiment: compounds binding epidermal growth factor receptor – biochemical, small-molecule microarray, 635 nm fluorescence, primary screen (AID 1104); settings: EGFR binding, higher = more signal;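 note: score merges 667 nm emission intensity with spot signal to noise over triplicate slides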
# Epidermal growth factor receptor (Homo sapiens), sequence (P00533 whole entry, looked up): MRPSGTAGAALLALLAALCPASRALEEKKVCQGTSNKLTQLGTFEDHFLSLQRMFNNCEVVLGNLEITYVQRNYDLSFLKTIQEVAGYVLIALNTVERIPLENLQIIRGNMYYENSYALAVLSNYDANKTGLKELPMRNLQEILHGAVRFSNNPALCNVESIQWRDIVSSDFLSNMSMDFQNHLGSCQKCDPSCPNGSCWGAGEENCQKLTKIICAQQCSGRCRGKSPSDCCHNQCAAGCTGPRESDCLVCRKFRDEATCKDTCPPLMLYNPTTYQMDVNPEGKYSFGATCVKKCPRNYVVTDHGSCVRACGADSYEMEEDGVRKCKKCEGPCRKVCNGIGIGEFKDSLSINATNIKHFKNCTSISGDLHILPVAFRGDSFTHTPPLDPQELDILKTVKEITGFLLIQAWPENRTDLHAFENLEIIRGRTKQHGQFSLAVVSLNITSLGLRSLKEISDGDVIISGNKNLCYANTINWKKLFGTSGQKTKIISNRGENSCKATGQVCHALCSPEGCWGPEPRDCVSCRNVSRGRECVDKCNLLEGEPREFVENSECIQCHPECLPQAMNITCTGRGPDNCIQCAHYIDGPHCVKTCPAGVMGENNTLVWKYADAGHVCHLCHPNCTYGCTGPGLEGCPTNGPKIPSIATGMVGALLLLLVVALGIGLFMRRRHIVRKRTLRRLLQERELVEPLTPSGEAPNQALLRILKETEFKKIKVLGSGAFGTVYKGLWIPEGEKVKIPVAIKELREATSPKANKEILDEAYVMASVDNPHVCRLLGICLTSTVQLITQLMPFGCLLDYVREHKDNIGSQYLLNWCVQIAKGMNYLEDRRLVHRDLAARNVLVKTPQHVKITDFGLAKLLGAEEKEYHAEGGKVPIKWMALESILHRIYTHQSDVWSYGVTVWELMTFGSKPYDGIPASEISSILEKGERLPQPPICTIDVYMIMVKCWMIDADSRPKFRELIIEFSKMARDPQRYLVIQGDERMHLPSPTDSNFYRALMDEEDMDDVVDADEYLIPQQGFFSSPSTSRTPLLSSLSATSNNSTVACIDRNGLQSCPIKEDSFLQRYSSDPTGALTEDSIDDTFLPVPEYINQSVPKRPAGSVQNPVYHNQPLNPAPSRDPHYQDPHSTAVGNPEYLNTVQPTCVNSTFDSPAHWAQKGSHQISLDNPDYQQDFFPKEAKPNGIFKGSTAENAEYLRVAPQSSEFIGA
# [8] = molecular target: Follistatin-related protein 3 (Homo sapiens) (UniProt O95633); experiment: compounds binding follistatin-related protein 3 – biochemical, small-molecule microarray, 635 nm fluorescence, primary screen (AID 1105); settings: FSTL3 binding, higher = more signal;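 note: score merges emission near 667 nm and signal to noise per printed spot across three slides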
# Follistatin-related protein 3 (Homo sapiens), sequence (O95633 whole entry, looked up): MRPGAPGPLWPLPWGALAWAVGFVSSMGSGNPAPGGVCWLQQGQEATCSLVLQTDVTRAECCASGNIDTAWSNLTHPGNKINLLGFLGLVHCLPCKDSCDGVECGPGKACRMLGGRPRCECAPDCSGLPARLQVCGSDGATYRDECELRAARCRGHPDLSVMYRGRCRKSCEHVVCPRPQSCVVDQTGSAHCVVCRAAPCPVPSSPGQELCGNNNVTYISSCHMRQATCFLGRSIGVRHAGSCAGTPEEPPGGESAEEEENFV
# [9] = molecular target: Dickkopf-related protein 1 (Homo sapiens) (UniProt O94907); experiment: small molecules binding DKK1 protein – biochemical, small-molecule microarray, 635 nm fluorescence scan, primary screen (AID 1106); settings: higher = more signal;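 note: score merges emission near 667 nm with signal to noise over three replicate slides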
# Dickkopf-related protein 1 (Homo sapiens), sequence (O94907 whole entry, looked up): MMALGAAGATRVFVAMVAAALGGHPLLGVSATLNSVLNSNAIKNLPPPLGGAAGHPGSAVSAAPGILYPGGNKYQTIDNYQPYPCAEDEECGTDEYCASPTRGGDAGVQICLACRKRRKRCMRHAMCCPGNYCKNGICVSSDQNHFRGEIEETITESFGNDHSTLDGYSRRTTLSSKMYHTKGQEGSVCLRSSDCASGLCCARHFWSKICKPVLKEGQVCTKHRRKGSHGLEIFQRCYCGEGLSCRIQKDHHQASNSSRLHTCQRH
# [10] = system: Inhibin beta A chain (activin A); experiment: small molecules binding activin A – biochemical, small-molecule microarray, 635 nm fluorescence scan, primary screen (AID 1107); settings: INHBA, higher = more signal;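 note: mouse activin A protein probed at 4.33 µg/mL on printed slides; score merges bound-protein fluorescence near 667 nm with spot signal-to-noise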
# [11] = system: Human papillomavirus type 1a protein E7 (residues 44-93); experiment: small molecules binding HPV E7 44-93 – biochemical, small-molecule microarray, residues 44-93, 635 nm fluorescence, primary screen (AID 1108); settings: fluorescence 635 nm, higher = more signal;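 note: E7 fragment applied at 1 µg/mL in TBST for 1 h at 4 C; score combines spot fluorescence with its signal to noise ratio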
# [12] = hepatitis C replication reporter changes, two-sided – Huh7 cells, luciferase reporter, HCV replication inhibitor project, primary screen (AID 1109); settings: Huh7 HCV replicon luciferase reporter, 48 h; higher = more signal;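 note: huh7 hepatoma cells harbouring a luciferase neomycin HCV replicon reporter; luciferase luminescence as measure of HCV replicon replication; test concentration not given here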
# [13] = molecular target: Left-right determination factor 2 (Homo sapiens) (UniProt O00292); experiment: small molecules binding LEFTY2 protein – biochemical, small-molecule microarray, 635 nm fluorescence scan, primary screen (AID 1110); settings: higher = more signal
# Left-right determination factor 2 (Homo sapiens), sequence (O00292 whole entry, looked up): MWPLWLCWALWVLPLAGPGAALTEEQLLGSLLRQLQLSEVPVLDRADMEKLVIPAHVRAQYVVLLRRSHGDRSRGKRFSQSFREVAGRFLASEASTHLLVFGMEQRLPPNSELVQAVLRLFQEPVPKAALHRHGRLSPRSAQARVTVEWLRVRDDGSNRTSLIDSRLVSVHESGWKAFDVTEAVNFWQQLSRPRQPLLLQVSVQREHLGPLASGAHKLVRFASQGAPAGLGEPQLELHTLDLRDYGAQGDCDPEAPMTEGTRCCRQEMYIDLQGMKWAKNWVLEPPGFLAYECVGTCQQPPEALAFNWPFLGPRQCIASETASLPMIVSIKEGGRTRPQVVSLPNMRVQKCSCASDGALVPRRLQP
# [14] = molecular target: Calmodulin-1 (Homo sapiens) (UniProt P0DP23); experiment: small molecules binding calmodulin-1 with EGTA – biochemical, small-molecule microarray, Cy5-labelled CALM1, profiling panel (AID 1111); settings: Cy5-CALM1 binding fluorescence, higher = more signal;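 note: labelled calmodulin applied in Tris saline Tween buffer holding calcium plus EGTA and DTT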
# [15] = molecular target: Calmodulin-1 (Homo sapiens) (UniProt P0DP23); experiment: small molecules binding Ca-loaded calmodulin-1 – biochemical, small-molecule microarray, Cy5-labelled CALM1, plus calcium, artefact control for SMM control-protein annotation, profiling panel (AID 1112); settings: Cy5-CALM1 binding fluorescence, higher = more signal;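 note: score merges spot fluorescence with signal to noise from triplicate slides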
# [16] = probe aWnt5a binding to arrayed compounds – biochemical, biotinylated probe, 635/667 nm fluorescence, primary screen (AID 1113); settings: small-molecule microarray, higher = more signal;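 note: score merges 667 nm fluorescence intensity with signal-to-noise per printed feature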
# [17] = probe aShh binding to arrayed compounds – biochemical, biotinylated probe, 635/667 nm fluorescence, primary screen (AID 1114); settings: small-molecule microarray, higher = more signal;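 note: probe is biotin-labelled aShh protein from a stem cell growth factor screen; measures binding of labelled protein to compounds printed on the slide; score merges feature fluorescence at 667 nm with signal-to-noise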
# [18] = probe aNog binding to arrayed compounds – biochemical, biotinylated probe, 635/667 nm fluorescence, primary screen (AID 1115); settings: small-molecule microarray, higher = more signal;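 note: probe is biotinylated aNog protein used at 0.15 µg/mL for 1 h at 4 C; z-score combines 667 nm fluorescence of each spot with its signal to noise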
# [19] = molecular target: Torsin-1A-interacting protein 1 (Homo sapiens) (UniProt Q5JTV8); experiment: compound microarray binding of lysate hLAP1 – cell lysate, small-molecule microarray, COS7 lysate, 635/667 nm fluorescence, primary screen (AID 1116); settings: 635 nm fluorescence, higher = more signal
# Torsin-1A-interacting protein 1 (Homo sapiens), sequence (Q5JTV8 whole entry, looked up): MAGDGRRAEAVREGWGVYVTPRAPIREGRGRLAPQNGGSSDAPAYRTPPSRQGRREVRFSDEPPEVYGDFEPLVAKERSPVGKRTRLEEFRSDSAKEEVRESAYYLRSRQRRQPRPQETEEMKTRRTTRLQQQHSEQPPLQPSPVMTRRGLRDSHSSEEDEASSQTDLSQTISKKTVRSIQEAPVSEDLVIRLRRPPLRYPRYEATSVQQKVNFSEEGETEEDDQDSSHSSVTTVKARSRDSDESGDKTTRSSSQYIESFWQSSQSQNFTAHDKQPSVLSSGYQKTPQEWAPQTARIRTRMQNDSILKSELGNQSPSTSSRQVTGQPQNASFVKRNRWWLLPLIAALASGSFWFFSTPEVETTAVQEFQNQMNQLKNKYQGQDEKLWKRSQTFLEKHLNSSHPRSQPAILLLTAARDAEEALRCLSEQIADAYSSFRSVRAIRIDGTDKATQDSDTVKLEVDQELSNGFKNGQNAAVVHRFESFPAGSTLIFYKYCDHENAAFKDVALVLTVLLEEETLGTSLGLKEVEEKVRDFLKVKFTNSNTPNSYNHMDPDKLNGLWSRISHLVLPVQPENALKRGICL
# [20] = molecular target: Alpha-bungarotoxin (Bungarus multicinctus) (UniProt P60615); experiment: compounds binding labelled alpha-BTX control protein – biochemical, small-molecule microarray, Alexa647 label, 635/667 nm fluorescence, artefact control for SMM control protein annotation, profiling panel (AID 1117); settings: alpha-BTX-A647 binding fluorescence, higher = more signal
# Alpha-bungarotoxin (Bungarus multicinctus), sequence (P60615 whole entry, looked up): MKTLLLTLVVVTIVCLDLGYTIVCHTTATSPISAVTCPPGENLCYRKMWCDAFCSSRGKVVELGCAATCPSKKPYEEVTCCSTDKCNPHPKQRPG
smiles,measurement,setting,value
COCCOC(=O)N1C(=O)[C@@]2(c3cc(C#Cc4ccc(OC)cc4)ccc31)[C@H](C(=O)N1CCN(c3ncccn3)CC1)[C@H]1C(=O)O[C@H](c3ccccc3)[C@H](c3ccccc3)N1[C@@H]2c1ccc(O)cc1,composite z-score,[1],-0.12
same,composite z-score,[2],-0.138
same,composite z-score,[3],0.0953
same,z-score,[4],-0.772 (inactive)
same,composite z-score,[5],-0.0132
same,composite z-score,[6],-0.0617
same,composite z-score,[7],-0.026
same,composite z-score,[8],0.246
same,composite z-score,[9],0.37
same,composite z-score,[10],-0.0611
same,composite z-score,[11],0.519
same,z-score,[12],-1.39
same,composite z-score,[13],0.0473
same,composite z-score,[14],0.958
same,composite z-score,[15],0.217
same,composite z-score,[16],-0.207
same,composite z-score,[17],-0.138
same,composite z-score,[18],-0.366
same,composite z-score,[19],0.135
same,composite z-score,[20],0.107
CC(=CC1CCCCC1)[C@@H](NC(=O)c1ccc(C(F)(F)F)cc1)c1ccc(-c2ccccc2)cc1,composite z-score,[1],-0.0411
same,composite z-score,[2],0.41
same,composite z-score,[3],0.848
same,z-score,[4],-0.423 (inactive)
same,composite z-score,[5],-0.394
same,composite z-score,[6],-0.988
same,composite z-score,[7],-0.365
same,composite z-score,[8],0.138
same,composite z-score,[9],-0.0349
same,composite z-score,[10],1.03
same,composite z-score,[11],-0.778
same,z-score,[12],-1.04
same,composite z-score,[13],-0.886
same,composite z-score,[14],0.605
same,composite z-score,[15],0.636
same,composite z-score,[16],-0.0735
same,composite z-score,[17],0.151
same,composite z-score,[18],0.506
same,composite z-score,[19],-0.204
same,composite z-score,[20],0.48
C=C(C(=O)CC[C@H](OC(C)=O)c1ccc(OCCO)cc1)C(C)C,composite z-score,[1],-0.478
same,composite z-score,[2],-0.267
same,composite z-score,[3],-0.906
same,z-score,[4],-3.58 (inactive)
same,composite z-score,[5],1.37
same,composite z-score,[6],-0.479
same,composite z-score,[7],0.982
same,composite z-score,[8],0.876
same,composite z-score,[9],2.01
same,composite z-score,[10],-0.0025
same,composite z-score,[11],-0.268
same,z-score,[12],-4.11
same,composite z-score,[13],1.03
same,composite z-score,[14],-0.189
same,composite z-score,[15],-1.39
same,composite z-score,[16],-0.1
same,composite z-score,[17],-0.0157
same,composite z-score,[18],-0.0965
same,composite z-score,[19],0.949
same,composite z-score,[20],1.05
CCCN1C(=O)[C@@]2(CCC(=O)OC(C)(C)C)N=C(c3ccc(OCCCO)cc3)O[C@H]2c2ccccc21,composite z-score,[1],0.902
same,composite z-score,[2],-0.243
same,composite z-score,[3],0.713
same,z-score,[4],0.478 (inactive)
same,composite z-score,[5],0.9
same,composite z-score,[6],1.22
same,composite z-score,[7],0.246
same,composite z-score,[8],0.874
same,composite z-score,[9],0.242
same,composite z-score,[10],1.03
same,composite z-score,[11],1.11
same,z-score,[12],-2.75
same,composite z-score,[13],0.163
same,composite z-score,[14],0.786
same,composite z-score,[15],-0.38
same,composite z-score,[16],0.0044
same,composite z-score,[17],-0.0866
same,composite z-score,[18],-0.0875
same,composite z-score,[19],0.816
same,composite z-score,[20],0.285
NCCCCCNC(=O)[C@H]1C[C@H]2C(=O)NCC(=O)N2[C@H]1c1cccc(OCCO)c1,composite z-score,[1],1.64
same,composite z-score,[2],0.31
same,composite z-score,[3],0.284
same,z-score,[4],-0.284 (inactive)
same,composite z-score,[5],1.25
same,composite z-score,[6],1.29
same,composite z-score,[7],0.388
same,composite z-score,[8],0.764
same,composite z-score,[9],0.912
same,composite z-score,[10],-0.0463
same,composite z-score,[11],1.34
same,z-score,[12],-0.786
same,composite z-score,[13],0.296
same,composite z-score,[14],0.828
same,composite z-score,[15],0.8
same,composite z-score,[16],-0.157
same,composite z-score,[17],0.158
same,composite z-score,[18],-0.324
same,composite z-score,[19],0.86
same,composite z-score,[20],1.51
O=C1OCCC=C[C@H]2OC34C=CCN(Cc5ccccc5)C(=O)[C@H]3N(CCCCCO)C(=O)[C@@H]4C12 (stereo not given in full),composite z-score,[1],1.96
same,composite z-score,[2],-0.285
same,composite z-score,[3],0.672
same,z-score,[4],-0.34 (inactive)
same,composite z-score,[5],-0.779
same,composite z-score,[6],1.06
same,composite z-score,[7],-0.744
same,composite z-score,[8],-0.595
same,composite z-score,[9],-1.19
same,composite z-score,[10],0.141
same,composite z-score,[11],1.1
same,z-score,[12],-0.481
same,composite z-score,[13],-1.24
same,composite z-score,[14],-0.565
same,composite z-score,[15],0.13
same,composite z-score,[16],-0.091
same,composite z-score,[17],-0.154
same,composite z-score,[18],-0.177
same,composite z-score,[19],1.95
same,composite z-score,[20],-1.06
